Measurements as given in PubChem BioAssay (NCATS).
Results filed as inconclusive are left out. Entries that show only a call come without a potency. The source made the active and inactive calls. Unless noted, calls come from the whole dose curve; as a rule, active = well fitted curve in the direction sought with a large enough effect; inconclusive = small, poorly fitted or top-dose-only effect, or another doubt; inactive = no such curve, though single readings can be large; an effect the other way counts as inactive or inconclusive.

Experiments:
[1] = target: Cytochrome P450 3A4 (Homo sapiens) (UniProt P08684); experiment: qHTS Assay for Activators of Cytochrome P450 3A4 (AID 885); note: nearly all actives have a fitted effect of over 65% in size
Method in brief: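 Quantitative HTS format: compounds preincubated with 20nM human CYP3A4 and Luciferin-PPXE substrate at KM, reaction started by NADPH regeneration, stopped after 60 min, luciferase luminescence read 20 min later.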

[2] = Confirmation and Secondary Assay for Modulators of Hemoglobin Beta Chain Splicing at IVS2 654 locus (AID 910);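 note: per-well total GFP intensity by laser scanning cytometry after 2-day treatment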
Method in brief: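 HeLa cells stably carrying EGFP interrupted by mutant beta-globin IVS2-654 intron (CMV-driven) were treated with compound for 2 days at 37C; corrected splicing was scored as total peak GFP intensity per well (488 nm excitation, 500-520 nm emission).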

[3] = qHTS Assay for Lipid Storage Modulators (AID 1519; calls by dose curve); conditions: Drosophila S3 cells, BODIPY lipid droplet/cell ratio, laser cytometry, cells loaded with oleic acid
Method in brief: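 Cells seeded at 5,000 per well were treated with compounds over a concentration series and loaded with oleic acid (400 uM, as added). Lipid droplet fluorescence (488 nm excitation, 500-530 nm channel) was read by laser-scanning cytometry and normalized to 20 uM Triacsin C.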

[4] = target: Ubiquitin carboxyl-terminal hydrolase 1 (Homo sapiens) (UniProt O94782); experiment: Inhibitors of USP1/UAF1: Pilot qHTS (AID 504865); note: nearly all actives have a fitted effect of over 35% in size; note: potency is the fitted concentration of half-maximal effect;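 for activity change, negative = inhibition: rhodamine fluorescence freed from ubiquitin-rhodamine substrate followed over time; top concentration of the series differs between compounds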
Method in brief: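 Enzyme-free wells gave the negative control, while test wells held 1nM USP1/UAF1 preincubated with compound for 15 min at room temperature. Ub-Rho at 150nM final started the reaction, and fluorescence at 480/540 nm was recorded kinetically.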

[5] = target: Rap guanine nucleotide exchange factor 3 (Homo sapiens) (UniProt O95398); experiment: Confirmatory qHTS for antagonist of cAMP-regulated guanine nucleotide exchange factor 3 (EPAC1) (AID 1645880); note: nearly all actives have a fitted effect of over 55% in size; note: potency is the fitted concentration of half-maximal effect
Method in brief: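 Nucleotide exchange uses 100 nM EPAC1, 250 nM RAP1B-BODIPY-GDP and 50 uM GDP, with compounds in a concentration-titration series. After 5 min at room temperature, fluorescence (480 nm ex/540 nm em) is read every 5 min for 30 min. Data are normalized to control ATA and DMSO.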

[6] = target: Rap guanine nucleotide exchange factor 3 (Homo sapiens) (UniProt O95398); experiment: Confirmatory qHTS for agonist of cAMP-regulated guanine nucleotide exchange factor 3 (EPAC1) (AID 1645881);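 note: EPAC1 catalysed release of BODIPY-GDP from Rap1B seen as fluorescence loss; nearly all actives have a fitted effect of over 75% in size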
[7] = target: Rap guanine nucleotide exchange factor 4 (Homo sapiens) (UniProt Q8WZA2); experiment: Confirmatory qHTS for agonist of cAMP-regulated guanine nucleotide exchange factor 4 (EPAC2) (AID 1645884);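 note: nucleotide exchange releases bodipy-GDP from Rap1 and this lowers its fluorescence; nearly all actives have a fitted effect of over 65% in size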
[8] = target: Cytochrome P450 1A2 (Homo sapiens) (UniProt P05177); experiment: p450-cyp1a2 (AID 410; calls by dose curve)
Method in brief: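 Luminescent readout of luciferin formed from Luciferin-ME by human CYP1A2; data normalized against complete inhibition by 57 uM furafylline. Enzyme 20nM, substrate 100uM at Km, 100mM KPO4 buffer, 60 min reaction at room temperature.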

[9] = Stat Signaling Pathway (AID 446; active = well fitted curve in either direction with a large enough effect, not every such curve was filed as active;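 note: ME-180 cervical cancer cells given 40 pM IL-6 alongside compound; SIE-controlled beta-lactamase reporter measured as 460/530 nm FRET emission ratio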); conditions: ME-180 (cervical carcinoma) SIE beta-lactamase reporter, IL-6 stimulated, 5 h; at 7.69 µM (top of the series) unless noted
Method in brief: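 IL-6/STAT signaling read in ME-180 cells via an SIE beta-lactamase reporter. Stimulus was 40 pM IL-6 (its AC50) for 5 hrs, so both activation and inhibition register.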

[10] = target: Glucocorticoid receptor (Homo sapiens) (UniProt P04150); experiment: GR-GFP Redistribution (AID 450;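 active = compounds whose dose series gives a full or clear partial fitted curve of increased nuclear translocation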; note: potency is the fitted concentration of half-maximal effect); conditions: U2OS GR-GFP nuclear translocation, laser cytometry, 2 h
[11] = target: Glucocorticoid receptor (Homo sapiens) (UniProt P04150); experiment: GR-EFC Redistribution (AID 451; calls by dose curve; note: potency is the fitted concentration of half-maximal effect); conditions: CHO-K1 GR-EFC translocation, beta-gal luminescence, 2 h
Method in brief: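 CHO-K1 cells stably expressing nuclear-localized β-gal enzyme acceptor and GR fused C-terminally to the enzyme donor fragment; ligand-driven nuclear translocation restores β-gal by complementation. Compounds titrated up to 46 uM final, 2 h at 37 °C; luminescence read.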

[12] = target: 3',5'-cyclic-AMP phosphodiesterase 4B (Homo sapiens) (UniProt Q07343); experiment: qHTS Assay for Inhibitors of PDE-IV (AID 607; active = well fitted activation curve with a large enough effect in the main read-out, with a control signal flat, not every such curve was filed as active)
Method in brief: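 Live HEK293 cells with a modified cyclic nucleotide-gated (CNG) channel report intracellular cAMP via membrane-potential dye fluorescence (ex 535/em 590 nm). Endogenous PDE-IV was targeted. Compounds were tested at up to 22.9 uM final; RO 20-1724 100 uM served as control.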

[13] = target: Rap guanine nucleotide exchange factor 4 (Homo sapiens) (UniProt Q8WZA2); experiment: Confirmatory qHTS for antagonist of cAMP-regulated guanine nucleotide exchange factor 4 (EPAC2) (AID 1645885); note: nearly all actives have a fitted effect of over 25% in size; note: potency is the fitted concentration of half-maximal effect
[14] = target: Cytochrome P450 3A4 (Homo sapiens) (UniProt P08684); experiment: qHTS Assay for Inhibitors and Substrates of Cytochrome P450 3A4 (AID 884); note: nearly all actives have a fitted effect of over 50% in size; note: potency is the fitted concentration of half-maximal effect
Method in brief: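 20 nM human CYP3A4 with 25 uM Luciferin-PPXE (at KM) in 200 mM KPO4, preincubated 10 min with compound; NADPH regeneration started a 60 min RT reaction. Luciferin detected by luminescence, normalized to 57 uM ketoconazole as full inhibition.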

[15] = Confirmation and Secondary Assay for Modulators of Hemoglobin Beta Chain Splicing at IVS2 705 locus (AID 930);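 note: HeLa cells stably expressing the EGFP-705 splicing reporter; GFP fluorescence per well restored by corrected splicing of the IVS2-705 intron in EGFP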
Method in brief: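 Stable HeLa line with EGFP disrupted by mutant beta-globin intron 2 (705). Overnight attachment, then 2 days of compound at 37C, 5% CO2. Signal: peak GFP intensity summed over objects 5-250 µm.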

[16] = measured here: cell count channel max response
[17] = measured here: lipid channel max response

Chain of Cytochrome P450 3A4 (Homo sapiens) (P08684 whole entry, looked up): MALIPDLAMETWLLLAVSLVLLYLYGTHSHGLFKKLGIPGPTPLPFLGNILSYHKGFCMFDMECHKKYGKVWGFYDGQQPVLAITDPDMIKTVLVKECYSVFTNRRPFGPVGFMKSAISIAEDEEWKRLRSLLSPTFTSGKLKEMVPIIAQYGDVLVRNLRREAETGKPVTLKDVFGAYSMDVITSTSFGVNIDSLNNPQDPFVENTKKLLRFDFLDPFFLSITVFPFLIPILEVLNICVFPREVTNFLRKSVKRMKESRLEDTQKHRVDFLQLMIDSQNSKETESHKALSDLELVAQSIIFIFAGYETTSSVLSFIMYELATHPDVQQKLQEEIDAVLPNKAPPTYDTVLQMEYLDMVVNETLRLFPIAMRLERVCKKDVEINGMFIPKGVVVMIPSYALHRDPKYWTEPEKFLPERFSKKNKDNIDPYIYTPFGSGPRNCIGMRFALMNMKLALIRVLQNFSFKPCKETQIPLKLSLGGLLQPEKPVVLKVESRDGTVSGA
Chain of Ubiquitin carboxyl-terminal hydrolase 1 (Homo sapiens) (O94782 whole entry, looked up): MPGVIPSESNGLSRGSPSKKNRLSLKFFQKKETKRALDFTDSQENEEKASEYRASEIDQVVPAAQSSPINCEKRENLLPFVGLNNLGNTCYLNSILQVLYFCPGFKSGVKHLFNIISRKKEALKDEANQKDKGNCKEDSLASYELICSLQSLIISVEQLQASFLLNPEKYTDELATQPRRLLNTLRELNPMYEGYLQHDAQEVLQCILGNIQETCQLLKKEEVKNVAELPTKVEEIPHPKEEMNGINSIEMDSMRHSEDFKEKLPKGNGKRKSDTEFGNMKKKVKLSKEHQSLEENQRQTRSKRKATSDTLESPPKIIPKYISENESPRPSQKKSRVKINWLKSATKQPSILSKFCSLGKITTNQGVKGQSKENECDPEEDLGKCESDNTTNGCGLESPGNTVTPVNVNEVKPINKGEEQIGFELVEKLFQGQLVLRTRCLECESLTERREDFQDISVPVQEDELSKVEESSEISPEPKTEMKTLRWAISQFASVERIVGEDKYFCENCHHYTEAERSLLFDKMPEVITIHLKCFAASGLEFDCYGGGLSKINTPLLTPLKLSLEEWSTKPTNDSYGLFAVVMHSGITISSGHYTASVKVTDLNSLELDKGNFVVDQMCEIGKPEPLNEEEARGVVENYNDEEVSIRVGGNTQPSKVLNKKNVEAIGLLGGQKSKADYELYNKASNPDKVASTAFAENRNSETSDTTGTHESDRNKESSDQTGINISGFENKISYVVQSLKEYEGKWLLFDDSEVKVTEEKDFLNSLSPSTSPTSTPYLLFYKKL
Chain of Rap guanine nucleotide exchange factor 4 (Homo sapiens) (Q8WZA2 whole entry, looked up): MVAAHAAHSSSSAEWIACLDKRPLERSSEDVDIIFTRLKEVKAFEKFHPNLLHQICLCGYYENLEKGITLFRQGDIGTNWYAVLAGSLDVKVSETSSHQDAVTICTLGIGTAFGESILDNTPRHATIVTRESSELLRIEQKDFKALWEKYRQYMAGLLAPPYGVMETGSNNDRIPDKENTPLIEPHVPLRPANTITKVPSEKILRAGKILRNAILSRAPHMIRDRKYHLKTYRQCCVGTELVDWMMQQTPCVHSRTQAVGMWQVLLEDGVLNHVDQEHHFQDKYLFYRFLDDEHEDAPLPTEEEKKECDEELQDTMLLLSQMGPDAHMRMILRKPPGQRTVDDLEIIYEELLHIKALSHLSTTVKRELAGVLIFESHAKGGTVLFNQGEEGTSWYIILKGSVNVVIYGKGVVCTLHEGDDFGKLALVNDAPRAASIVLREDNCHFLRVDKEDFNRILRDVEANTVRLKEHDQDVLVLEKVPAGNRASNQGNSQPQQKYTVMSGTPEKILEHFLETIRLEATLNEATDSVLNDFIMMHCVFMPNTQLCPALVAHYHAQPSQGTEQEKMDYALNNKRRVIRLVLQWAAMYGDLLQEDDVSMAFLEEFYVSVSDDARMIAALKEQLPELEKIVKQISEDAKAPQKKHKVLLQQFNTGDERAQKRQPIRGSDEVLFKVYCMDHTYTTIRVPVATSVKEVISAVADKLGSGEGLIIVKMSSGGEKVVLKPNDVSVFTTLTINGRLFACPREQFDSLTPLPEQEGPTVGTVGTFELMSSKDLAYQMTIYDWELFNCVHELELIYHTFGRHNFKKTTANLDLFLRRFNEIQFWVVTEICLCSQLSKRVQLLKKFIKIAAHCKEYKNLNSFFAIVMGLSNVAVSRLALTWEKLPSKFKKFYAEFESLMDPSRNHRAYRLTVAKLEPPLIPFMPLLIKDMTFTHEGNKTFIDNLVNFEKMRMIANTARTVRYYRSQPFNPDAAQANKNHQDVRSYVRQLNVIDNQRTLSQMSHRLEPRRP
Chain of Rap guanine nucleotide exchange factor 3 (Homo sapiens) (O95398 whole entry, looked up): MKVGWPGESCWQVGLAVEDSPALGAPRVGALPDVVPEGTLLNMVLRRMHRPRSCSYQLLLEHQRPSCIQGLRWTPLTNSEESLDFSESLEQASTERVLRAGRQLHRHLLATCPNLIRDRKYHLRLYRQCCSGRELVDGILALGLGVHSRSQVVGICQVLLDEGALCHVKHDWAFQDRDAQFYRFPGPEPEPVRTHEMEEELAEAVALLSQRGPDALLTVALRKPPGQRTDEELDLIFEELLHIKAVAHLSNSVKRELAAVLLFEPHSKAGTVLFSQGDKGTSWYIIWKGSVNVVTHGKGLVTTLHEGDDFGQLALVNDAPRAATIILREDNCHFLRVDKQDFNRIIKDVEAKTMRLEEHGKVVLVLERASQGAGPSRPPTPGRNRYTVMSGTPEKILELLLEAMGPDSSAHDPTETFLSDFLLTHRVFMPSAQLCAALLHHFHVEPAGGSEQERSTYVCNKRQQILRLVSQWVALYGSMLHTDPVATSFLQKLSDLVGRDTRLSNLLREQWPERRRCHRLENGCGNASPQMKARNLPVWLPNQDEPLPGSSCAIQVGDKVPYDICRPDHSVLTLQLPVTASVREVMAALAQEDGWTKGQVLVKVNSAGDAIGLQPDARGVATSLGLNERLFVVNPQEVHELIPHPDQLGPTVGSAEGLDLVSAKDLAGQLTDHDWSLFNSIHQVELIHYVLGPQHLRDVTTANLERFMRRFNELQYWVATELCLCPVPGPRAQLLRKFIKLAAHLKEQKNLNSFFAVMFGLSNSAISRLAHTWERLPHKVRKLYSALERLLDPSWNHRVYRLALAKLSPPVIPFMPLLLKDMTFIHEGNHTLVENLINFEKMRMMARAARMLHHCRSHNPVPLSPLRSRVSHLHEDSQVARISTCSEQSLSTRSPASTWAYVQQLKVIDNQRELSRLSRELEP
Chain of Glucocorticoid receptor (Homo sapiens) (P04150 whole entry, looked up, the tested form may be a part): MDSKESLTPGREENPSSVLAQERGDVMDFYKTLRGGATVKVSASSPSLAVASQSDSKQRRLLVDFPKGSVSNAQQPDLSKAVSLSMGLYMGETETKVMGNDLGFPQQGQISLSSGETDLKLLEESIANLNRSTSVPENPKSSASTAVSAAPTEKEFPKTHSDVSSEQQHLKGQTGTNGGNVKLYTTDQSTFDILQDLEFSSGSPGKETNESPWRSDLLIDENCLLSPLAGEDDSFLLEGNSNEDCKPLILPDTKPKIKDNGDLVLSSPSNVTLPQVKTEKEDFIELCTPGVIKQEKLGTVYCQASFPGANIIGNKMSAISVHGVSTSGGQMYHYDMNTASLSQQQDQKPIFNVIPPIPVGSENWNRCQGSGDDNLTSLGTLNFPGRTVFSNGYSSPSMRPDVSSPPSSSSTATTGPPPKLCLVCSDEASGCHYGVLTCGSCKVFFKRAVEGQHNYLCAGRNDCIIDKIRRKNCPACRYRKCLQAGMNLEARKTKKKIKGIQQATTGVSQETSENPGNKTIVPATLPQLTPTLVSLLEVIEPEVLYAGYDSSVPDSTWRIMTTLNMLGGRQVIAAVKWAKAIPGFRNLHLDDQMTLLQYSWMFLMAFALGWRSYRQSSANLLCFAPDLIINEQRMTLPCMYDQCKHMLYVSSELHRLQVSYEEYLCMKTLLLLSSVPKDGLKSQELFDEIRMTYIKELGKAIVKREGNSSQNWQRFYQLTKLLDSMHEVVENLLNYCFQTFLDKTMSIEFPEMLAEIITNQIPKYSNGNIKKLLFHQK
Chain of Cytochrome P450 1A2 (Homo sapiens) (P05177 whole entry, looked up): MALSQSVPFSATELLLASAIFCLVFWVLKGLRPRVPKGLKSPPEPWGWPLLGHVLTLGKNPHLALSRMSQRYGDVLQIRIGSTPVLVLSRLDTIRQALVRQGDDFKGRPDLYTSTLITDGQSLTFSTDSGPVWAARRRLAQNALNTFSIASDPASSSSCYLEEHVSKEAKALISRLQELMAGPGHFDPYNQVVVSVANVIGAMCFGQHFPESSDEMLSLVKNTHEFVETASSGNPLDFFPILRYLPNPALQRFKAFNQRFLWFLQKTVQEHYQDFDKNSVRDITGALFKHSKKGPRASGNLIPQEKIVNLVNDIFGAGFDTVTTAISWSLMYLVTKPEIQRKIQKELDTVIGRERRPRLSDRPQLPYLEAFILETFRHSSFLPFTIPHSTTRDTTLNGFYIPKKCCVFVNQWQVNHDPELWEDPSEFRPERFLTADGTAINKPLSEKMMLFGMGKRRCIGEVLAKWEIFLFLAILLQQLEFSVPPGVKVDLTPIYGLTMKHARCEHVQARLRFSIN

SMILES	Potency [1]	Potency [2]	activity change, negative = inhibition ([3]; at 57.5 µM (top of the series))	max response [3, 16] [%]	max response [3, 17] [%]	Potency [4]	Potency [5]	Potency [6]	Potency [7]	Potency [8]	activity, negative = inhibition [9]	Potency [10]	Potency [11]	Potency [12]	activity change, negative = inhibition ([3]; at 25.7 µM (top of the series))	Potency [13]	Potency [14]	outcome [15]
CCOC(=O)c1c(C)cc(OC)cc1O	inactive	inactive	-10.6% (inactive)	3.28	-5.56	inactive	inactive	inactive	inactive	–	–	–	–	–	–	–	–	–
Nc1nc2n[nH]nc2c(=O)[nH]1	–	–	–	15.7	11	inactive	inactive	inactive	inactive	inactive	-26.9% [at 17.2 µM] (inactive)	> 20.6 µM (inactive)	> 20.6 µM (inactive)	inactive	-1.04% (inactive)	inactive	–	–
COc1ccc(C(=O)O)c(O)c1OC	–	inactive	7.29% (inactive)	8.57	18.5	inactive	inactive	inactive	inactive	–	–	–	–	–	–	inactive	inactive	inactive
O=c1cc(-c2ccc(O)c(O)c2)oc2cc(OC3OC(CO)C(O)C(O)C3O)cc(O)c12 (configuration not stated)	–	–	7.95% (inactive)	6.89	11.2	–	7.03 µM (active)	inactive	inactive	–	–	–	–	–	–	inactive	inactive	–
COc1ccc(-c2cc(=O)c3c(OC)c(OC)c(OC)c(OC)c3o2)cc1	inactive	inactive	-5.75% (inactive)	-19.4	-24.9	–	inactive	inactive	–	–	–	–	–	–	–	–	12.6 µM (active)	inactive
CC1(C)C(O)CC[C@]2(C)C1CC[C@@]1(C)C2C(=O)C=C2[C@@H]3C[C@@](C)(C(=O)O)CC[C@@]3(C)CCC21C (some centres not stated)	inactive	inactive	9.4% (inactive)	16.2	28.1	–	inactive	inactive	inactive	–	–	–	–	–	–	4.94 µM (active)	–	inactive
CC(=O)OC1CCC23CC1(C)CCC2C(C)(C)CC3OC(C)=O (configuration not stated)	inactive	inactive	2.71% (inactive)	3.38	6.37	–	inactive	inactive	inactive	–	–	–	–	–	–	39.3 µM (active)	–	inactive
CC1(C)C=CC(=O)[C@]2(C)C1CC(=O)[C@]1(C)C2CC[C@@]2(C)C(c3ccoc3)OC(=O)C3OC321 (some centres not stated)	inactive	inactive	-11.5% (inactive)	-7.57	-18.1	inactive	inactive	inactive	inactive	–	–	–	–	–	–	inactive	2 µM (active)	inactive
O=c1c(-c2ccccc2)coc2cc(O)cc(O)c12	inactive	inactive	13.9% (inactive)	-5.73	7.42	56.2 µM (active)	44.4 µM (active)	inactive	inactive	–	–	–	–	–	–	inactive	–	–
